Among the test systems are NCI-H23 lung; NCI-H226 lung; NCI-H322M lung; HOP-62 NSCLC; NCI-H460 lung; 786-0 renal; DU-145 prostate; MDA-MB-231 breast; SF-268 CNS; SNB-19 CNS; UACC-62 melanoma; SK-MEL-28 melanoma; SN12C renal; UO-31 renal; OVCAR-5 ovarian; OVCAR-3 ovarian; NCI/ADR-RES ovarian; MDA-MB-435 melanoma; MCF7 breast; KM12 colon.
Common to all, as to assay: NCI-60 one-dose screen, 48 h (100 = growth as untreated, 0 = no growth, -100 = all killed)
Holding throughout (settings): 10 µM unless noted

In PubChem BioAssay (NCI) one finds growth data, which are given here for eight molecules.

This is part of a sample that, as a whole, favours compounds with a hit. Of some 83,000 tested, about 20% had one in any assay.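 Step 1: grow cells in 96-well plates. Step 2: add test compound at a single concentration. Step 3: incubate 48 h. Step 4: record percent growth.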 A number with no mark means an inactive call. The source made the active and inactive calls. How the source made its calls: active means growth percent below 10; inactive means the rest.

Consider `O=c1cc[nH]c(=O)o1`, for which the growth in the test with NCI-H23 lung was 105%; in the test with NCI-H226 lung it was 98.4%; in the test with NCI-H322M lung, 105%; in the test on HOP-62 NSCLC it was 102%; in the test with NCI-H460 lung, 106%; in the test on 786-0 renal, 98.7%. Besides, the growth in the test on DU-145 prostate was 104%; in the test with MDA-MB-231 breast it was 117%; in the test with SF-268 CNS, 99.9%; in the test on SNB-19 CNS, 108%; in the test with UACC-62 melanoma, 99.4%; with SK-MEL-28 melanoma it was 111%. The growth was 105% in the test on SN12C renal; 93.6% in the test with UO-31 renal; 109% in the test with OVCAR-5 ovarian; 107% in the test on OVCAR-3 ovarian; 111% in the test with NCI/ADR-RES ovarian; 111% in the test with MDA-MB-435 melanoma. For the same molecule, the growth is 96.9% in the test with MCF7 breast and 103% with KM12 colon.

As for `Nc1ccc([N+](=O)[O-])c2c1Oc1ccccc1O2`, the growth in the test with NCI-H23 lung was 94.3%; in the test on NCI-H226 lung, 87.4%; in the test with NCI-H322M lung, 93.9%; with HOP-62 NSCLC, 90.9%; in the test on NCI-H460 lung it was 111%; with 786-0 renal, 82.7%. Also, the growth was 93.1% in the test on DU-145 prostate; 97% with MDA-MB-231 breast; 107% with SF-268 CNS; 80.8% in the test with SNB-19 CNS; 81.7% in the test on UACC-62 melanoma; 116% in the test with SK-MEL-28 melanoma. The growth with SN12C renal is 98%; in the test with UO-31 renal it was 10%; in the test on OVCAR-5 ovarian it was 88.1%; in the test on OVCAR-3 ovarian, 88.3%; in the test with NCI/ADR-RES ovarian it was 99.4%; in the test on MDA-MB-435 melanoma, 106%. The figures for the growth with MCF7 breast and in the test with KM12 colon were 101% and 99.8%, respectively.

Regarding `ClCCN(CCCl)c1nc(Cl)c(C2CC(c3ccc(Cl)cc3)=NN2c2cc(Cl)cc(Cl)c2)s1` (stereo not given), the growth in the test on NCI-H23 lung was 94.1%; in the test with NCI-H226 lung it was 99.9%; in the test on NCI-H322M lung it was 102%; in the test with HOP-62 NSCLC, 98.4%; with NCI-H460 lung, 101%; in the test on 786-0 renal it was 103%. Moreover, the growth with DU-145 prostate was 116%; in the test on MDA-MB-231 breast, 107%; in the test with SF-268 CNS, 102%; in the test on SNB-19 CNS, 88.1%; with UACC-62 melanoma, 82.7%; with SK-MEL-28 melanoma it was 121%. In addition, the growth was 92% in the test on SN12C renal; 91.3% in the test with UO-31 renal; 108% in the test on OVCAR-5 ovarian; 108% in the test with OVCAR-3 ovarian; 114% in the test with NCI/ADR-RES ovarian; 103% in the test on MDA-MB-435 melanoma. The growth in the test on MCF7 breast was 95.1%; in the test on KM12 colon it was 108%.

In the case of `CN1CCN(C(=O)COc2ccc(/C=C3\CC4C5CC=C6CC(Cl)CCC6(C)C5CCC4(C)C3=O)cc2)CC1` (stereo not given), the growth in the test on NCI-H23 lung is 71.2%; in the test on NCI-H226 lung, 77.2%; with NCI-H322M lung, 85.7%; with HOP-62 NSCLC, 96.7%; in the test on NCI-H460 lung, 17.2%; in the test on 786-0 renal, 70.2%. Also, the growth was 64.9% in the test with DU-145 prostate; 75.2% with MDA-MB-231 breast; 73.2% with SF-268 CNS; 98% in the test with SNB-19 CNS; 90% in the test with UACC-62 melanoma; 103% in the test on SK-MEL-28 melanoma. Also, the growth with SN12C renal was 79.7%; in the test on UO-31 renal, 99.9%; in the test with OVCAR-5 ovarian, 99.7%; with OVCAR-3 ovarian it was 76.1%; in the test on NCI/ADR-RES ovarian, 69.2%; in the test with MDA-MB-435 melanoma, 56.6%. The figures for the growth with MCF7 breast and in the test on KM12 colon were 83.9% and 72.9%, respectively.

With `O=C(CCl)NCNC(=O)CCl`, the growth is 97.8% with NCI-H23 lung; 112% in the test on NCI-H226 lung; 100% in the test on NCI-H322M lung; 97.2% in the test on HOP-62 NSCLC; 103% with NCI-H460 lung; 107% in the test on 786-0 renal. The growth with DU-145 prostate was 103%; in the test with MDA-MB-231 breast, 99.7%; in the test on SF-268 CNS, 98.1%; in the test with SNB-19 CNS it was 108%; in the test with UACC-62 melanoma, 82%; in the test with SK-MEL-28 melanoma, 93.7%. Besides, the growth was 97.7% with SN12C renal; 93.5% in the test on UO-31 renal; 115% with OVCAR-5 ovarian; 105% in the test with OVCAR-3 ovarian; 103% with NCI/ADR-RES ovarian; 93.9% in the test with MDA-MB-435 melanoma. Further, the values for the growth in the test with MCF7 breast and with KM12 colon were 85.1% and 104%, respectively.

For `O=C(CC1(O)C(=O)Nc2ccc(F)cc21)c1ccc(C(=O)NCC2CCC3(CC2)OOC2(CCCCC2)OO3)cc1` (stereo not given), the growth was 34.9% in the test on NCI-H23 lung; 69.3% with NCI-H226 lung; 94.6% in the test with NCI-H322M lung; -14.4% (active) in the test with HOP-62 NSCLC; 21.7% in the test on NCI-H460 lung; -78.5% (active) in the test with 786-0 renal. Further, the growth in the test with DU-145 prostate is 3.83% (active); in the test with MDA-MB-231 breast, 41.5%; with SF-268 CNS, 63.4%; in the test on SNB-19 CNS it was 80.2%; with UACC-62 melanoma, 73.4%; with SK-MEL-28 melanoma, 78.5%. Moreover, the growth is 51.4% with SN12C renal; -81.7% (active) in the test on UO-31 renal; 87.3% with OVCAR-5 ovarian; -50.1% (active) in the test with OVCAR-3 ovarian; 80% with NCI/ADR-RES ovarian; 63.8% with MDA-MB-435 melanoma. Moreover, the figures for the growth in the test on MCF7 breast and with KM12 colon were 60.9% and 32.5%, respectively.

As for `O=C(O)c1cccc(CCl)c1`, the growth is 108% in the test on NCI-H23 lung; 104% in the test with NCI-H226 lung; 107% in the test on NCI-H322M lung; 108% in the test on HOP-62 NSCLC; 103% with NCI-H460 lung; 101% in the test on 786-0 renal. For the same molecule, the growth is 108% in the test with DU-145 prostate; 113% in the test on MDA-MB-231 breast; 102% with SF-268 CNS; 114% in the test on SNB-19 CNS; 108% in the test with UACC-62 melanoma; 110% in the test with SK-MEL-28 melanoma. Further, the growth in the test with SN12C renal was 107%; with UO-31 renal, 90.3%; in the test on OVCAR-5 ovarian, 102%; in the test on OVCAR-3 ovarian, 109%; with NCI/ADR-RES ovarian, 103%; with MDA-MB-435 melanoma, 104%. The results for the growth in the test with MCF7 breast and in the test on KM12 colon were 98.4% and 96.3%, respectively.

Consider `CC(=O)N1N=C(c2ccccc2)CC1c1sc(N(CCCl)CCCl)nc1Cl` (stereo not given), for which the growth in the test on NCI-H23 lung is 85.8%; in the test on NCI-H226 lung, 89.1%; with NCI-H322M lung, 90.6%; in the test with HOP-62 NSCLC, 90%; in the test with NCI-H460 lung, 96.2%; in the test on 786-0 renal, 99.7%. The growth with DU-145 prostate is 99.5%; in the test on MDA-MB-231 breast it was 95.3%; with SF-268 CNS, 94%; with SNB-19 CNS, 86.1%; in the test on UACC-62 melanoma, 64.5%; in the test on SK-MEL-28 melanoma, 108%. The growth with SN12C renal was 86.6%; with UO-31 renal, 80%; in the test with OVCAR-5 ovarian, 98.4%; in the test on OVCAR-3 ovarian, 96.4%; in the test with NCI/ADR-RES ovarian, 99%; with MDA-MB-435 melanoma, 97.4%. Further, the growth was 95% with MCF7 breast and 95.8% in the test with KM12 colon.
